Holding throughout (details): mRNA level, 48 h; actives raise or lower the signal
Read-out in test [1]: ABC Transporter (ABCC2), ABCC2 (gene 1244)
Description: LTEA_HepaRG_ABCC2: Life Technologies and Expression Analysis (LTEA) Assay for ABC Transporter (ABCC2) using HepaRG (AID 2283464). Put shortly: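 HepaRG, 48 h post-plating; serum-free induction medium; cpd 8-pt, 100 uM top, half-log, 0.5% DMSO, duplicate, 48 h. Readout: ABCC2 mRNA by qRT-PCR, norm. ACTB/GAPDH/POLR2A. Bidirectional fit vs DMSO baseline.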

Read-out in test [2]: Broad substrate specificity ATP-binding cassette transporter ABCG2 (Homo sapiens) (UniProt Q9UNQ0)
In words: LTEA_HepaRG_ABCG2: Life Technologies and Expression Analysis (LTEA) Assay for ABC Transporter (ABCG2) using HepaRG (AID 2283465). An outline of the steps: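 Differentiated HepaRG cells in serum-free induction medium were exposed for 48 h, in duplicate, to eight half-log concentrations up to 100 uM in 0.5% DMSO. ABCG2 mRNA was measured by TaqMan qRT-PCR, normalized to ACTB, GAPDH and POLR2A, and fitted bidirectionally versus DMSO.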

Read-out in test [3]: ATP-citrate lyase (ACLY), ACLY (gene 47)
In words: LTEA_HepaRG_ACLY: Life Technologies and Expression Analysis (LTEA) Assay for ATP-citrate lyase (ACLY) using HepaRG (AID 2283466). Put shortly: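 Differentiated human HepaRG cells in serum-free induction medium exposed 48 h, in duplicate, to eight half-log concentrations from 100 uM top in 0.5% DMSO; ACLY mRNA measured by qRT-PCR, normalized to ACTB, GAPDH, POLR2A, fitted bidirectionally versus DMSO.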

Read-out in test [4]: Peroxisomal acyl-coenzyme A oxidase 1 (ACOX1) gene, ACOX1 (gene 51)
In words: LTEA_HepaRG_ACOX1: Life Technologies and Expression Analysis (LTEA) Assay for Peroxisomal acyl-coenzyme A oxidase 1 (ACOX1) gene using HepaRG (AID 2283467). An outline of the steps:
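Differentiated human HepaRG cells were exposed in duplicate for 48 h in serum-free induction medium to eight half-log concentrations up to 100 uM in 0.5% DMSO. ACOX1 mRNA was then quantified by TaqMan qRT-PCR, normalized to ACTB, GAPDH and POLR2A.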

Read-out in test [5]: Alkaline Phosphatase, Placental (ALPP) gene, ALPP (gene 250)
Description: LTEA_HepaRG_ALPP: Life Technologies and Expression Analysis (LTEA) Assay for Alkaline Phosphatase, Placental (ALPP) gene using HepaRG (AID 2283468). An outline of the steps:
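HepaRG, 48 h plating then 48 h dosing, serum-free induction medium, 0.5% DMSO. 8 conc, half-log, max 100 uM, duplicates. Endpoint: ALPP transcript by qRT-PCR, housekeeping-normalized; gain or loss fitted vs DMSO.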

Read-out in test [6]: Bcl-2 (BAX) gene, BAX (gene 581)
In words: LTEA_HepaRG_BAX: Life Technologies and Expression Analysis (LTEA) Assay for Bcl-2 (BAX) gene using HepaRG (AID 2283470). An outline of the steps: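 Concentration-response endpoint fitted in both directions relative to 0.5% DMSO vehicle. Human HepaRG cultures receive test chemicals for 48 h at up to 100 uM; BAX mRNA is quantified by qRT-PCR against housekeeping genes.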

Read-out in test [7]: adenosine kinase (ADK) gene, ADK (gene 132)
Description: LTEA_HepaRG_ADK: Life Technologies and Expression Analysis (LTEA) Assay for adenosine kinase (ADK) gene using HepaRG (AID 2283471). Put shortly: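 ADK expression quantified by qRT-PCR, normalised to three housekeeping genes, after 48 h exposure of HepaRG cells to eight concentrations (top 100 uM, half-log steps, duplicate, 0.5% DMSO). Up- or down-regulation fitted relative to vehicle.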

Read-out in test [8]: Alpha-fetoprotein (AFP) gene, AFP (gene 174)
Description: LTEA_HepaRG_AFP: Life Technologies and Expression Analysis (LTEA) Assay for Alpha-fetoprotein (AFP) gene using HepaRG (AID 2283472). An outline of the steps: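 After a 48 h plating period, cells are moved to serum-free induction medium and dosed in duplicate (100 uM maximum, half-log dilutions, 0.5% DMSO) for another 48 h. Total RNA goes to TaqMan qRT-PCR; AFP signal is housekeeping-normalized.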

Read-out in the next test: BCL2L11 (gene 10018)
In words: LTEA_HepaRG_BCL2L11: Life Technologies and Expression Analysis (LTEA) Assay for Bcl-2 (BCL2L11) gene using HepaRG (AID 2283473). Put shortly: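 Read-out is BCL2L11 transcript level by qRT-PCR, normalized to three housekeeping genes and fitted bidirectionally against 0.5% DMSO vehicle. HepaRG cells received chemicals for 48 h in serum-free induction medium, 100 uM down in half-log dilutions.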

Read-out in test [9]: Apolipoprotein A-V (APOA5) gene, APOA5 (gene 116519)
Description: LTEA_HepaRG_APOA5: Life Technologies and Expression Analysis (LTEA) Assay for Apolipoprotein A-V (APOA5) gene using HepaRG (AID 2283474). Put shortly:
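Readout is APOA5 transcript level by qRT-PCR on Fluidigm dynamic arrays, normalized to three housekeeping genes. HepaRG cultures received chemicals for 48 h at up to 100 uM (half-log steps, 0.5% DMSO), with gain or loss scored relative to DMSO.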

Read-out in test [10]: Apoptosis regulator Bcl-2 (Homo sapiens) (UniProt P10415)
Description: LTEA_HepaRG_BCL2: Life Technologies and Expression Analysis (LTEA) Assay for Bcl-2 gene using HepaRG (AID 2283475).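 Further: BCL2 transcript by TaqMan qRT-PCR normalised to ACTB GAPDH and POLR2A.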 Put shortly:
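Expression change of BCL2 mRNA in HepaRG after 48 h dosing, quantified by TaqMan qRT-PCR against three endogenous controls. Concentration-response used eight points up to 100 uM, vehicle 0.5% DMSO.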

Read-out in test [11]: Bcl-2 (BID) gene, BID (gene 637)
Description: LTEA_HepaRG_BID: Life Technologies and Expression Analysis (LTEA) Assay for Bcl-2 (BID) gene using HepaRG (AID 2283476). An outline of the steps:
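Gain or loss of BID expression is fitted relative to 0.5% DMSO vehicle. Human HepaRG liver cells received a 48 h chemical exposure over an eight-point concentration range.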

Read-out in the next test: Caspase-3 (Homo sapiens) (UniProt P42574)
Description: LTEA_HepaRG_CASP3: Life Technologies and Expression Analysis (LTEA) Assay for cysteine-aspartic acid protease (CASP3) using HepaRG (AID 2283477). Put shortly:
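Read-out is CASP3 mRNA level by TaqMan qRT-PCR in human HepaRG cells after 48 h chemical exposure. Eight half-log concentrations topping at 100 uM were tested in 0.5% DMSO; gain or loss was fitted relative to DMSO.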

Read-out in test [12]: Cytochrome P450 (CYP24A1), CYP24A1 (gene 1591)
Description: LTEA_HepaRG_CYP24A1: Life Technologies and Expression Analysis (LTEA) Assay for Cytochrome P450 (CYP24A1) using HepaRG (AID 2283478). An outline of the steps: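 HepaRG, 48 h chemical exposure, 8-pt half-log CRC from 100 uM, 0.5% DMSO vehicle, duplicates. Endpoint: CYP24A1 mRNA by Fluidigm TaqMan qRT-PCR, normalized ACTB/GAPDH/POLR2A; gain/loss fit vs DMSO.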

Read-out in test [13]: Cytochrome P450 (CYP1A2), CYP1A2 (gene 1544)
Description: LTEA_HepaRG_CYP1A2: Life Technologies and Expression Analysis (LTEA) Assay for Cytochrome P450 (CYP1A2) using HepaRG (AID 2283479). An outline of the steps: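 CYP1A2 transcript induction or loss, quantified by Fluidigm qRT-PCR against three housekeeping genes, was fitted bidirectionally against 0.5% DMSO controls. Human HepaRG cells received eight half-log concentrations from 100 uM over 48 h.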

Read-out in test [14]: cysteine-aspartic acid protease (CASP8), CASP8 (gene 841)
Description: LTEA_HepaRG_CASP8: Life Technologies and Expression Analysis (LTEA) Assay for cysteine-aspartic acid protease (CASP8) using HepaRG (AID 2283480). Put shortly:
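Differentiated human HepaRG cells, plated 48 h then switched to serum-free induction medium, were exposed in duplicate for 48 h to 8 half-log concentrations up to 100 uM in 0.5% DMSO. CASP8 mRNA was quantified by qRT-PCR, normalized to ACTB/GAPDH/POLR2A.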

Read-out in test [15]: Cytochrome P450 (CYP2B6), CYP2B6 (gene 1555)
Description: LTEA_HepaRG_CYP2B6: Life Technologies and Expression Analysis (LTEA) Assay for Cytochrome P450 (CYP2B6) using HepaRG (AID 2283481). An outline of the steps: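 HepaRG cells plated 48 h, switched to serum-free induction medium, then dosed 48 h (8 points, half-log from 100 uM, 0.5% DMSO). RNA isolated; CYP2B6 expression measured by qRT-PCR; gain or loss fitted relative to DMSO.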

Read-out in test [16]: Cytochrome P450 2C19 (Homo sapiens) (UniProt P33261)
In words: LTEA_HepaRG_CYP2C19: Life Technologies and Expression Analysis (LTEA) Assay for CYP2C19 using HepaRG (AID 2283482). Put shortly:
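Transcript levels of CYP2C19 were quantified by qRT-PCR after HepaRG cells were treated for 48 hours with test chemicals up to 100 uM (eight half-log concentrations, 0.5% DMSO vehicle). Gain or loss of signal was fitted relative to DMSO.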

Read-out in another test: CYP2C8 (gene 1558)
Description: LTEA_HepaRG_CYP2C8: Life Technologies and Expression Analysis (LTEA) Assay for CYP2C8 using HepaRG (AID 2283483). Put shortly:
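Differentiated human HepaRG cells were exposed for 48 h in serum-free induction medium to eight half-log concentrations up to 100 uM in 0.5% DMSO, in duplicate. CYP2C8 mRNA was measured by TaqMan qRT-PCR, normalized to ACTB, GAPDH and POLR2A, and fitted bidirectionally against DMSO.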

Activity calls are given as the source filed them. How the source made its calls: active means hit-call score of the fitted dose curve at least 0.9, where 1 is the maximum; inactive means score below 0.9.

Caspase-3 (Homo sapiens), sequence (P42574 whole entry, looked up): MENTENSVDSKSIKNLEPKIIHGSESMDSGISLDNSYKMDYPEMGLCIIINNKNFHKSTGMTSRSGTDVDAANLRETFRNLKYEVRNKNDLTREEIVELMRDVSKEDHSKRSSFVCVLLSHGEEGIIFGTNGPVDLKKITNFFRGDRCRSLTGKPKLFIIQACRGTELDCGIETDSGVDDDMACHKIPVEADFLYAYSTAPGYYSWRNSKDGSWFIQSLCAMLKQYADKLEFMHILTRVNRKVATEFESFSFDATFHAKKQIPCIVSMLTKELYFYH
Apoptosis regulator Bcl-2 (Homo sapiens), sequence (P10415 whole entry, looked up): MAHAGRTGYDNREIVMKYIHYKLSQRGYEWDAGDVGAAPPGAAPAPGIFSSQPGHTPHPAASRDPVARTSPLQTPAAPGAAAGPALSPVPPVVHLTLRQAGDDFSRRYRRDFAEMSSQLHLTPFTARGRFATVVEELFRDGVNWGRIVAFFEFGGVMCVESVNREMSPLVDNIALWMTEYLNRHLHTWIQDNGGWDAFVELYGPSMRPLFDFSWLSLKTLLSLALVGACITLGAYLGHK
Broad substrate specificity ATP-binding cassette transporter ABCG2 (Homo sapiens), sequence (Q9UNQ0 whole entry, looked up): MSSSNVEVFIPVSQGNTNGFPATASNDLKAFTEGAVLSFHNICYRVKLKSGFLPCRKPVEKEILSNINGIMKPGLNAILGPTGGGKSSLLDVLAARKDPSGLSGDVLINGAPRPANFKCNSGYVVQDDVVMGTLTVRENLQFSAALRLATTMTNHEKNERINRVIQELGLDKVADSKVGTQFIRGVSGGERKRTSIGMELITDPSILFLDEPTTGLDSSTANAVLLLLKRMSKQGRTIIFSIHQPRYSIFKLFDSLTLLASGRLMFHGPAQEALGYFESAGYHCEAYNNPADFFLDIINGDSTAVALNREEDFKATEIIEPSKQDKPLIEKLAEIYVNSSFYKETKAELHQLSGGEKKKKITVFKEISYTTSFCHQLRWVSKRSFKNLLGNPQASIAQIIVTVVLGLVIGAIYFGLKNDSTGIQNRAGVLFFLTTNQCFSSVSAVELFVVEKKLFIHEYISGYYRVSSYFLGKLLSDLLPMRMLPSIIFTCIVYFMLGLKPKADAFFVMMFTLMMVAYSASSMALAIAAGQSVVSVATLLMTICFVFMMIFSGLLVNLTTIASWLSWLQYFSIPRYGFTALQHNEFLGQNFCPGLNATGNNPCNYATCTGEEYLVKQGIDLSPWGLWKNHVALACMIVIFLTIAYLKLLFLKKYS
Cytochrome P450 2C19 (Homo sapiens), sequence (P33261 whole entry, looked up): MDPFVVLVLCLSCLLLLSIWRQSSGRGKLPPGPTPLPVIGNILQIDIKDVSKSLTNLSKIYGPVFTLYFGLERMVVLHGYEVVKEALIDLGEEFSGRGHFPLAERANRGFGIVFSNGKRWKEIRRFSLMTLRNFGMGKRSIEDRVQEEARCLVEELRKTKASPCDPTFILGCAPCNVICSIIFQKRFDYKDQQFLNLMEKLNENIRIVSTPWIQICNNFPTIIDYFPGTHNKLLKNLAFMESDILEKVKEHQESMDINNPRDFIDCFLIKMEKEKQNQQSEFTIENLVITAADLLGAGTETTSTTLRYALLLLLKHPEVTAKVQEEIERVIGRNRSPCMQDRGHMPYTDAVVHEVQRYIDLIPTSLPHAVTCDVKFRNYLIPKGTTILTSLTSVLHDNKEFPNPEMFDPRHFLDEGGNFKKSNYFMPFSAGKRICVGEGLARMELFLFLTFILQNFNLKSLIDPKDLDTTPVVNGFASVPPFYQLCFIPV

`COCCOCCO`: the compound was classed as inactive in test [1], in test [2], in test [3], in test [4], in test [5] and in [6]. For the same compound, the compound was classed as inactive (in [7]; in [8]; with BCL2L11 (gene 10018); in test [9]; in test [10]; in test [11]). Also, the call (in the test with Caspase-3 (Homo sapiens); in test [12]; in test [13]; in test [14]; in the test with CYP2C8 (gene 1558)) was inactive. Also, the AC50 was 1.15 µM (active) in [15] and 2.31 µM (active) in test [16].

On to `CCOC(=O)c1ccccc1C(=O)OCC`, for which the result in test [1], in test [2], in test [3], in test [4], in [5] and in test [6] was inactive. The outcome (in test [7]; in [8]; in the test with BCL2L11 (gene 10018); in test [9]; in test [10]; in test [11]) was inactive. Moreover, the compound was classed as inactive (in the test with Caspase-3 (Homo sapiens); in test [12]; in test [14]; in test [15]; in test [16]; with CYP2C8 (gene 1558)). The concentration at half-maximal activity (AC50) in test [13] is 83 µM (active).

`CCCCN(CCCC)N=O`: the result in test [1], in test [2], in [3], in [4], in test [5] and in test [6] was inactive. For the same compound, the result (in test [7]; in test [8]; with BCL2L11 (gene 10018); in test [9]; in [10]; in test [11]) was inactive. The compound was called inactive (with Caspase-3 (Homo sapiens); in [12]; in test [13]; in [14]; in test [15]; in test [16]). In addition, in the test with CYP2C8 (gene 1558), the compound was called inactive.

Turning to `Cc1ccc(N)cc1N`, the call in [1], in [2], in test [3], in test [4], in test [5] and in test [6] was inactive. In addition, the outcome (in [7]; in [8]; in the test with BCL2L11 (gene 10018); in test [9]; in test [10]; in test [11]) was inactive. Besides, the compound was called inactive (with Caspase-3 (Homo sapiens); in [12]; in [14]; in [16]; in the test with CYP2C8 (gene 1558)). Also, the AC50 in test [13] was 21.5 µM (active); in test [15], 5 µM (active).

On to `CCOP(=S)(Oc1ccc([N+](=O)[O-])cc1)c1ccccc1` (stereo not given), for which the AC50 is 24 µM (active) in test [1]; 12.7 µM (active) in test [2]; 50 µM (active) in test [5]; 29.4 µM (active) in test [8]; 24.2 µM (active) in test [13]; 1.05 µM (active) in [15]. Moreover, the AC50 in [16] was 6.06 µM (active); with CYP2C8 (gene 1558), 2.42 µM (active). The compound was classed as inactive (in test [3]; in [4]; in test [6]; in [7]; with BCL2L11 (gene 10018); in test [9]). The call (in test [10]; in test [11]; in the test with Caspase-3 (Homo sapiens); in test [12]; in [14]) was inactive.

The values are drawn from PubChem BioAssay (EPA / NIEHS).
